Measured values: PubChem BioAssay (NCATS)
Where “and” joins values, the source holds several entries; their conditions need not be identical. Equal entries are not always repeated. Inconclusive results are not listed. Unmarked numbers belong to inactive results. Calls of active or inactive are those of the source. Calls follow the shape of the dose curve; as a rule, active = well fitted curve in the direction sought with a large enough effect; inconclusive = small, poorly fitted or top-dose-only effect, or another doubt; inactive = no such curve, though single readings can be large; an effect the other way counts as inactive or inconclusive.

Assays:
[1] = Viability qHTS for spleen associated tyrosine kinase inhibitor (SYKi) drug resistant MV4-11 cells (AID 1963824); also: nearly all actives have a fitted effect of over 35% in size
Summary of the method: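 SYK inhibitor-resistant MV4-11 AML cells, 500 per well, added to predispensed compounds and incubated 72 hr at 37 C, 5% CO2. Viability measured by CellTiter-Glo luminescence after 10 min at room temperature.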

[2] = Quantitative highthroughput screen to assess conditional lethalithy of SEM cells grown in Human Plasma-Like Medium with dialyzed fetal bovine serum (HPLM+ds) (AID 1963882); also: nearly all actives have a fitted effect of over 35% in size; as to Viability: series mostly up to about 46 µM
Summary of the method: (§1)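 Each medium arm—HPLM with 10% dialyzed FBS, or RPMI1640 with 5 mM glucose and 10% untreated or dialyzed FBS—was screened against an 11-point, 3-fold compound titration for 48 h at 37 °C, with CellTiter-Glo luminescence as endpoint.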

[3] = Cellular viability qHTS for adrenocortical cancer (ACC) cell line SW-13 (AID 1963989); settings: SW-13 ACC cells viability, CellTiter-Glo, 48 h; activity (max response): hits give low values; also: nearly all actives have a fitted effect of over 65% in size;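 as to activity (max response): cells grown in serum-free medium with ITS supplement; % is scaled to controls: 0 for no effect and ±100 for the full control effect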
Summary of the method: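 Luminescent ATP read-out (CellTiter-Glo, 20 min at room temperature) measured metabolically competent SW-13 cells after 48 h compound treatment. Final concentrations spanned up to 46 uM; bortezomib served as positive control.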

[4] = Quantitative highthroughput screen to assess conditional lethalithy of P12 Ichikawa cells grown in RPMI1640 with dialyzed fetal bovine serum (RPMI+ds) (AID 1963880); settings: Potency: P12-Ichikawa viability; also: nearly all actives have a fitted effect of over 35% in size
Summary of the method: as §1

[5] = Quantitative highthroughput screen to assess conditional lethalithy of SEM cells grown in RPMI1640 with unreated serum (RPMI+s) (AID 1963883); also: nearly all actives have a fitted effect of over 35% in size
Summary of the method: as §1

[6] = Quantitative highthroughput screen to assess conditional lethalithy of SEM cells grown in RPMI1640 with dialyzed fetal bovine serum (RPMI+ds) (AID 1963884); also: nearly all actives have a fitted effect of over 35% in size
Summary of the method: as §1

[7] = Cellular viability qHTS for adrenocortical cancer (ACC) cell line NCI-H295R (AID 1963990); also: nearly all actives have a fitted effect of over 60% in size
Summary of the method: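 IC50 and maximal efficacy derive from four-parameter logistic modelling of titration curves, with reads scaled between DMSO-only wells (0%) and doxorubicin hydrochloride (100% inhibition). Compounds spanned up to 46 uM over 48 h.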
Potency is read from the fitted curve at half-maximal effect.

**Q.** With O=C(CCCN1CCN(c2ccc(F)cc2)CC1)NC1c2ccccc2CSc2ccccc21 (centres undefined) as the molecule, how does the Potency [1] read?
**A.** Its Potency is 14.6 µM (active).

**Q.** And the Potency [2]?
**A.** Its Potency is “inactive”.

**Q.** What about the activity (max response) [3] of the same molecule?
**A.** The activity (max response) was -20.8%.

**Q.** Which results are given for Nc1ncnc2c1c(-c1cnc3[nH]ccc3c1)nn2C1CCCC1?
**A.** Potency [1]: 1.16 µM (active) and 1.18 µM (active); Potency [4]: 1.48 µM (active); Potency [2]: 5.26 µM (active); Potency [5]: 3.72 µM (active); Potency [6]: 5.9 µM (active); Potency [3]: 5.01 µM (active); Potency [7]: 2.82 µM (active)

**Q.** For CC(NN)c1ccccc1 (centres undefined), which Potency [1] is on record?
**A.** The Potency was “inactive”.

**Q.** What about the activity (max response) [3] of the same molecule?
**A.** Its activity (max response) is -4.01%.

**Q.** Which Potency [1] does the source give for CC(Nc1ncnc2nc[nH]c12)c1cc2cccc(Cl)c2c(=O)n1-c1ccccc1 (centres undefined) here?
**A.** The Potency was 2.59 µM (active).

**Q.** And the activity (max response) [3]?
**A.** Its activity (max response) is -2.7%.

**Q.** With COC(=O)C(c1ccccc1Cl)N1CCc2sccc2C1 (centres undefined) as the molecule, how does the Potency [1] read?
**A.** Its Potency is “inactive”.

**Q.** And the activity (max response) [3]?
**A.** The activity (max response) was 0.0767%.

**Q.** Which Potency [1] does the source give for CCCCCCCCCCCCCC[N+](C)(C)C here?
**A.** The Potency was 1.33 µM (active).

**Q.** And the Potency [3]?
**A.** The Potency was 4.61 µM (active).

**Q.** Which Potency [1] does the source give for Cc1ccc(O)cc1 here?
**A.** The Potency was “inactive”.

**Q.** And the activity (max response) [3]?
**A.** The activity (max response) was 11.5%.

**Q.** For C[C@H]1C[C@@H](n2c(Nc3ccc(OC(F)(F)F)cc3)nc3cc(CCC(=O)O)ccc32)CC(C)(C)C1, which Potency [1] is on record?
**A.** Its Potency is 10.5 µM (active).

**Q.** And the activity (max response) [3]?
**A.** The activity (max response) was -13.1%.

**Q.** What does the source list for Cc1ccc(N)cc1O?
**A.** Potency [1]: 9.69 µM (active); activity (max response) [3]: 2.63%

**Q.** What does the source list for CC(=O)Nc1nc(C)c(-c2ccc(Cl)c(S(=O)(=O)NCCO)c2)s1?
**A.** Potency [1]: 0.92 µM (active); Potency [2]: 4.18 µM (active); Potency [6]: 1.66 µM (active); Potency [3]: 17.8 µM (active)

**Q.** What does the source list for CC(=O)/C=C/C=C1/C2CCC(C2)C1(C)C (centres undefined)?
**A.** Potency [1]: inactive; activity (max response) [3]: 6.09%

**Q.** Which results are given for C[n+]1cc2c3c(ccc2c2ccc4cc5c(cc4c21)OCO5)OCO3?
**A.** Potency [1]: 1.3 µM (active); Potency [3]: 2.24 µM (active)

**Q.** With CC(C)(C)CC(C)(C)c1ccc(O)c(Cc2ccc(Cl)cc2Cl)c1 as the molecule, how does the Potency [1] read?
**A.** Its Potency is 15 µM (active).

**Q.** What about the Potency [3] of the same molecule?
**A.** The Potency was 16.4 µM (active).
